Sampled rows, rich in hits. Any-hit rate of the full collection: about 11%.
RORgamma inh: ROR gamma (mouse) transcription inhibition. Drosophila S2 Gal4-RORgamma UAS-luciferase reporter, 20 h. 5.4% of 310,000 active. Potency, µM (highest dose often 53.6 µM), for the others: at the highest dose activity change, negative = inhibition, actives largely listed as inhibitors. P51450. AID 2551; note: potency is the fitted concentration of half-maximal effect; % is set by controls: 0 for no effect and ±100 for the full control effect; nearly all actives have a fitted effect of over 60% in size
Target sequence (P51450 whole entry, looked up, the tested form may be a part): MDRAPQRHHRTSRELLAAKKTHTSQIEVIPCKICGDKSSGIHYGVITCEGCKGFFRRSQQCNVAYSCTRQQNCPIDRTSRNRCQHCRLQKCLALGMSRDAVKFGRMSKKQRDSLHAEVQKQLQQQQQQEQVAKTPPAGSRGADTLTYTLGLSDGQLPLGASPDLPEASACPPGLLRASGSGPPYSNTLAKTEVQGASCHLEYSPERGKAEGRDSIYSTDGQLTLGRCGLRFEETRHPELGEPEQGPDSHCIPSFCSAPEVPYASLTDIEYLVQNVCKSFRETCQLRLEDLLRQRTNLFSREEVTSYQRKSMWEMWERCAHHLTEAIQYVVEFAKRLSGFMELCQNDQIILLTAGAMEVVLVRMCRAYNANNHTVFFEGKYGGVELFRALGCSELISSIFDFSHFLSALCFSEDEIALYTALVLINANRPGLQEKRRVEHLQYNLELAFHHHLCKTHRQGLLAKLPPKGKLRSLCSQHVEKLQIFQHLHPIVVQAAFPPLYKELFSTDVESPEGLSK
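ROR gamma transcriptional activity was tracked as Gal4-UAS luciferase output in stably transfected Drosophila Schneider cells, with compound added 1 hr before 700 uM copper sulfate induction and a 20 hr ambient-temperature incubation.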
SW480 rereplic: DNA re-replication induction in SW480 cells; SW480 DNA re-replication, Hoechst DNA content imaging, 48 h; Potency, µM (titrated, usually from 46.1 µM), for inactives: top-dose re-replication activation, hits mostly activators; 1.8% of 340,000 active; AID 624297; note: potency is the fitted concentration of half-maximal effect; % of control where 0% means no effect; nearly all actives have a fitted effect of over 55% in size
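DNA re-replication was detected as more nuclei of elevated Hoechst intensity after 48 hr exposure to compound (23 nL pinned per well of 250 cells).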
MCF10A rerep: induces DNA re-replication in MCF 10a normal breast cells. Potency, µM (titrated, usually from 46.1 µM), inactives show at the top dose activity, positive = re-replication, hits mostly activators. MCF 10A DNA re-replication, Hoechst nuclear intensity, 48 h. 2.9% of 350,000 active; note: potency is the fitted concentration of half-maximal effect; % of control where 0% means no effect; nearly all actives have a fitted effect of over 50% in size
IL-1B inflam inh: inflammasome signaling inhibition, IL-1 beta readout; activity change, % at 57.5 µM; 4.7% of 360,000 active; THP-1 LPS/ATP IL-1B secretion, AlphaLISA, 16 h; active compounds read low; in the data active = activity change below about -50%; inconclusive = mostly about -30% to -49%; note: % is set by controls: 0 for no effect and ±100 for the full control effect
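THP-1 cells pretreated 1 hr with compounds (up to 57.5 uM final), then stimulated with LPS (250 ng/mL final) plus ATP (1.25 mM final); secreted IL-1B measured by AlphaLISA after 16 hr, decreased signal indicating inhibition.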
Gal4-VP16 FLuc: Gal4-VP16 reporter inhibition counter-screen; Drosophila S2 Gal4-VP16 UAS-luciferase, luminescence, 20 h; Potency, µM (top dose mostly 53.6 µM), inactives show at the top dose activity, negative = inhibition, usual class: inhibitors; 3.5% of 310,000 active;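 note: Gal4-VP16 expression switched on by copper sulfate through the metallothionein promoter; potency is the fitted concentration of half-maximal effect; % is set by controls: 0 for no effect and ±100 for the full control effect; nearly all actives have a fitted effect of over 50% in size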
An asterisk follows results filed as active; ? = inconclusive; nt = no result given; [ ] = dose if it differs, or a comment. Unless noted, calls come from the whole dose curve; as a rule, active = well fitted curve in the direction sought with a large enough effect; inconclusive = small, poorly fitted or top-dose-only effect, or another doubt; inactive = no such curve, though single readings can be large; an effect the other way counts as inactive or inconclusive.

SMILES	RORgamma inh	SW480 rereplic	MCF10A rerep	IL-1B inflam inh	Gal4-VP16 FLuc
COc1ccccc1N(CC(=O)Nc1ccccc1C(F)(F)F)S(=O)(=O)c1cccs1	nt	-1%	11%	-12	nt
COc1cc2oc(=O)ccc2cc1[C@@H](O)[C@@H]1OC(C)(C)OC1(C)C	nt	-3%	-19%	-5	nt
N#CC1=C(N)OC2=C(CC/C2=C\c2ccccc2Cl)C1c1ccccc1Cl (stereo not given)	-39%	?	?	-68*	?
Cc1ccc(C(=O)NC(=S)Nc2ccc(CN3CCOCC3)cc2)cc1	14µM*	2%	-1%	-29	?
CCc1ccc(-n2cc(-c3ccc([N+](=O)[O-])cc3)[nH]c2=S)cc1	11µM*	-4%	4%	-26	?
CCS(=O)(=O)N1Cc2ccccc2CC1C(=O)N(C)CC(=O)Nc1cccc(F)c1 (stereo not given)	nt	-5%	2%	-7	nt
Oc1ccc(Cn2ccnc2)c2cccnc12	?	?	135%	161	?
COc1ccc(CC(N)c2csc(NC(=O)c3ccccc3OC)n2)cc1 (stereo not given)	nt	nt	nt	-7	nt
CN1CCN(c2ncc3ncc(=O)n(C[C@H]4CCCO4)c3n2)CC1	-14%	nt	nt	nt	1%
CC(=O)c1ccc(S(=O)(=O)N2CCN(C(=O)CN3C(=O)NC4(CCCC4)C3=O)CC2)cc1	nt	-64%	-14%	-6	nt
O=C(C[C@H]1C=C[C@@H](NC(=O)c2ccncc2)[C@@H](CO)O1)NCC1CC1	nt	nt	nt	3	nt
CCOC(=O)N1CCN(C(=O)Nc2ccc3nc(C)sc3c2)CC1	16%	0%	-1%	-1	-5%
O=C(Nc1cc2c(=O)n(-c3ccc(Oc4ccccc4)cc3)ccc2oc1=O)c1ccccc1	38%	?	5.2µM*	13	-4%
O=C(/C=C\c1ccc(-c2ccccc2)o1)c1ccccc1	13%	18%	23µM*	-92*	-26%
Cc1cccc2sc(NNC(=O)c3cc(=O)c4ccccc4o3)nc12	4µM*	-5%	0%	24	?
N#C/C(=C\c1ccc(Sc2ccc(Cl)cc2)o1)c1nc2ccccc2[nH]1	?	?	15µM*	0	?
CC(C)N(C(=S)NC1CC2CCC1C2)c1ccccc1 (stereo not given)	?	-6%	8%	41	-7%
NC(=NC(=O)c1ccc(Cl)cc1)N1N=CCC1c1ccccc1 (stereo not given)	-3%	7%	-7%	-27	1%
CC(=O)Nc1ccc(C(=O)N2CCCC(c3cc(C(=O)Nc4ccccc4Cl)no3)C2)cc1 (stereo not given)	nt	nt	nt	-2	nt
COc1ccccc1-c1sc2cc3c(cc2c1C#CCO)OCO3	nt	-1%	21µM*	35	nt
Cc1noc(C)c1NC(=O)N1C[C@H](O)COC[C@H]2O[C@@H](CC(=O)NCC3CCCCC3)CC[C@@H]21	nt	nt	nt	19	nt
CCC(NC(=O)c1ccccc1NC(=O)c1ccccc1)C(=O)OC (stereo not given)	?	?	0%	-6	6.3µM*
Cc1cccc(N(C)S(=O)(=O)c2ccc(-c3cc(C)no3)s2)c1	13%	0.82µM*	?	77	-6%
NS(=O)(=O)c1ccc(O)c(NC(=O)c2ccc([N+](=O)[O-])o2)c1	1%	12µM*	?	-61*	7%
CNc1ccc(/C=C(\C#N)C(=O)Nc2ccccn2)cc1[N+](=O)[O-]	1%	9%	0%	9	-5%
SMILES	RORgamma inh	SW480 rereplic	MCF10A rerep	IL-1B inflam inh	Gal4-VP16 FLuc
Cc1ccc(NC(=O)CSc2nnc(/N=C/N(C)C)s2)cc1	18µM*	-9%	2%	-6	-21%
COc1cccc(CN(C)C(=O)c2ccc(S(=O)(=O)Nc3ccccc3C)cc2)c1OC	nt	nt	nt	-28	nt
COc1cccc(CNC(=O)C2CCN(S(=O)(=O)N3CCC(C)CC3)CC2)c1	3%	3%	-12%	18	-2%
COc1ccc(/C=N/NC(=O)CSCC(=O)Nc2ccccc2)cc1OC	15%	-2%	-5%	-18	-5%
COc1ccc2[nH]c3c(c2c1)CCN1C(=O)C(CC(=O)NCCCn2ccnc2)C[C@H](C(=O)N2CCCCC2)[C@@]31CCc1ccccc1 (stereo not given in full)	nt	-18%	?	-6	nt
O=C(NCC(F)(F)F)C1C(=O)Nc2ccccc2C(=O)N1C1CCCC1 (stereo not given)	nt	nt	nt	21	nt
Oc1ccc(Nc2ccnc3cc(Cl)ccc23)cc1	1%	?	17%	-74*	1%
CCOC(=O)N1CCC(NC(=O)c2cc3c(=O)n(C)c4ccccc4c3n2C)CC1	-25%	14%	9%	-5	-12%
COc1ccc(/C=C/C(=O)c2ccc([N+](=O)[O-])o2)cc1OC	nt	?	?	-102*	nt
O=C(/C=C/c1ccc2c(c1)OCO2)c1ccc(O)cc1O	nt	?	?	-95*	nt
CCCCN(c1nc2ccccc2nc1Cl)S(=O)(=O)c1ccc(C)cc1	-35%	-9%	?	8	2.5µM*
COc1cc(/C=N/n2c(-c3ccccc3)n[nH]c2=S)cc(OC)c1OC	-33%	-29%	?	51	-9%
Cc1c(N2C(=O)c3cccc4cccc(c34)C2=O)c(=O)n(-c2ccccc2)n1C	-11%	-8%	-5%	3	-12%
COC(=O)c1ccc(CSc2ccc3nnc(-c4ccccn4)n3n2)o1	11µM*	-15%	9%	10	?
C=C(C)[C@@H]1CC=C(CN2CCC(N3CCC(C(=O)N4CCCC4)CC3)CC2)CC1	?	?	?	-62*	?
COc1cc2c(cc1OC)CN(C(=O)c1ccc([N+](=O)[O-])o1)CC2	-36%	6.5µM*	?	?	-12%
Cc1ccc2nc(N(CCCN(C)C)C(=O)CS(=O)(=O)c3ccccc3)sc2c1	nt	-6%	2%	-21	nt
CCc1ccccc1NC(=S)N(CCN1CCOCC1)Cc1ccccc1F	16µM*	-7%	-5%	-12	-6%
O=[N+]([O-])c1ccc(CN2CCN(c3ccc([N+](=O)[O-])cc3)CC2)cc1	0%	-4%	15%	-54*	-24%
COc1cccc(NC(=O)CSc2nc3c([nH]c4ccccc43)c(=O)n2C)c1	-20%	12%	?	0	-10%
CC(=O)N1CCC(=NNC(=O)c2cc3ccccc3cc2O)CC1	10µM*	-18%	?	2	-10%
C=CS(=O)(=O)c1ccc(Oc2ccc(S(=O)(=O)C=C)cc2)cc1	3.2µM*	?	3.3µM*	-105*	2.2µM*
CN1CCC=C(C(=O)N2c3ccccc3Sc3ccc(Cl)cc32)C1	-10%	-6%	13%	-93*	0%
CCCCC[C@]12Cc3cc(OC)c(OC)cc3[C@H](O1)c1c(cc(C)oc1=O)O2	1%[10 µM]	nt	nt	nt	1%[10 µM]
O=C(O)c1ccc(C=NNC(=O)c2cccc3ccccc23)cc1	nt	-4%	-1%	23	nt
O=C1N[C@@H](Cc2c[nH]c3ccccc23)C(=O)N[C@H]1Cc1c[nH]c2ccccc12	-10%	nt	nt	nt	-2%
O=C(CNC(=S)N(Cc1ccccc1)Cc1ccccc1F)NCc1ccccc1	21%	-1%	?	-18	-11%

Bioassay records deposited in PubChem by National Center for Advancing Translational Sciences (NCATS).
